Data from PubChem BioAssay (NCI).
The panel holds about 83,000 compounds, 20% with a hit somewhere; the sample as a whole holds those more often.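 Testing used 96-well plates and a 48-hour single-concentration exposure. Example: -40 means 40% of the starting cells died.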 Unmarked numbers belong to inactive results. The source made the active and inactive calls.

These compounds were tested on ACHN renal (assay: NCI-60 one-dose screen, 48 h (100 = growth as untreated, 0 = no growth, -100 = all killed)). Conditions: 10 µM unless noted.
Method: Growth inhibition of the ACHN human tumor cell line is measured as a screen for anti-cancer activity. Cells are grown in 96 well plates and exposed to the test compound for 48 hours. Compounds are tested at a single concentration, which is 10^-5 M for most compounds. The reported endpoint is percent growth (GI% or GIPRCNT), where numbers from 0 - 100% represent growth inhibition, and numbers from -100% - 0 represent cell death. For example, a value of 40 represents 60% growth inhibition. A value of 0 means no net growth occurred over the course of the experiment. A value of -40 indicates 40% of cells at the beginning of the experiment died by the end of the experiment. A value of -100 means all cells are dead at the end of the experiment.
NCI-60 Human Tumor Cell Lines Screen was performed using the standard one-dose NCI protocol, which is described in more detail at https://dtp.cancer.gov/discovery_development/nci-60/default.htm.
Compounds with GIPRCNT values below 10 were considered active. Activity score was based on GIPRCNT using the following formula: […]
Score is 0 for GIPRCNT values of 100 or above, 50 for GIPRCNT values of 0, and 100 for GIPRCNT values of -100.
In the case of `CC(=O)Nc1ccc2c(c1)Cc1cc(F)ccc1-2`, the growth is reported as 104%.
In the case of `C#CCOC(=O)[C@]1(C)CCC[C@]2(C)[C@H]3C[C@H]4C(C(C)C)=C[C@]3(CC[C@H]21)[C@@H]1C(=O)CCC(=O)[C@@H]14`, the growth is reported as 93.5%.
In the case of `CCOC(=O)c1c(C)nc2c(c1N)/C(=C/c1cccs1)C(=O)N2c1ccc(OC)cc1`, the growth is reported as 31.5%.
For `CCN1CCN(c2ccc(NC(=O)Nc3nc4ccc(-c5ccccc5OC)cc4s3)cc2)CC1`, the growth was -95.5% (active).
Compound `O=C(NC[C@H](O)CN1CCc2ccccc2C1)c1cc(NC2COC2)ncn1` has a growth of 95.9%.
`COc1ccc2c(c1)C1(C(=O)N2)C(C#N)=C(c2ccccc2)Nc2c1c(-c1ccccc1)nn2-c1ccccc1` (stereo not given) showed a growth of 88.2%.
With `O=C1C(Cl)=C(NCCCN(CCCNC2=C(Cl)C(=O)c3ccccc3C2=O)C2=C(Cl)C(=O)c3ccccc3C2=O)C(=O)c2ccccc21` the growth was 74.6%.
`N#Cc1c(-c2ccc(F)cc2)nc(N=Nc2c(O)[nH]c3ccc(Cl)cc23)nc1N1CCOCC1` showed a growth of 14.6%.
Compound `Nc1ccc(C2=NN(C(=O)c3cc(-c4ccc(Cl)cc4)nc4ccccc34)C(c3ccccc3)C2)cc1` (stereo not given) has a growth of 51.5%.
With `COc1cc(C(C)c2ccc3c(ccn3C)c2)cc(OC)c1OC` (stereo not given) the growth was 28.5%.
Compound `CCOC(=O)c1c(C)nc2c(c1N)/C(=C/c1cccs1)C(=O)N2Cc1ccccc1` has a growth of 79.7%.
`C=C1C(=O)O[C@H]2[C@H]1CC/C(COC(=O)c1cccnc1)=C\CC[C@@]1(C)O[C@@H]21` showed a growth of 45.2%.
With `COc1ccc(C(C)c2cc(OC)c(OC)c(OC)c2)cc1` (stereo not given) the growth was 37%.
Work on `NC(N)=NC(N)=Nc1cc2ccccc2c2ccccc12` yielded a growth of 22.9%.
`COc1cc2c(cc1OCCCOc1cc3c(cc1OC)C(=O)N1CC(F)(F)C[C@H]1C=N3)N=C[C@@H]1CC(F)(F)CN1C2=O` gave a growth of 24.7%.
`COc1ccc(-c2nnc(N3CCN(C(=O)CN4CCN(c5ccccc5)CC4)CC3)nc2-c2ccc(OC)cc2)cc1` showed a growth of 26.1%.
Compound `CCCCc1n(Cc2ccc3ccccc3n2)cc[n+]1Cc1ccc2ccccc2c1` has a growth of 61.2%.
For `O=c1[nH]nc(-c2ccccc2)c2sc(NC(=S)Nc3ccc(Cl)cc3)nc12`, the growth was 102%.
With `Cc1c(Cl)cccc1NC(=O)c1sc2nc3c(cc2c1N)CCCCCC3` the growth was 41.8%.
With `C#C[C@@]1(O)[C@@H](CO)O[C@@H](n2cc(Cl)c3c(N)ncnc32)[C@@H]1O` the growth was -12.5% (active).
`COC(=O)CCc1cc(O)c2c(c1)[C@@H](C(=O)OC)[C@H](c1ccc(O)c(O)c1)O2` showed a growth of 98.2%.
`O=C(Nc1cc(Br)ccn1)c1cc2cc(Nc3nc(-c4ccccc4)nc4ccccc34)ccc2oc1=O` gave a growth of 103%.
`Cc1nnc(/N=C2\NC(=O)/C(=C/c3ccsc3)S2)s1` showed a growth of 106%.
For `COc1cc(-c2csc(NC(=O)Nc3ccc(Cl)cc3)n2)cc(OC)c1OC`, the growth was 18.3%.
Compound `COc1cc(NC(=O)COc2cc(C)nc3ccc(OC)cc23)cc(OC)c1` has a growth of 82%.
Work on `Nc1c(C(=O)Nc2ccccc2)sc2nc3c(cc12)CN(C(=O)OCc1ccccc1)CC3` yielded a growth of 60.2%.
With `O=C(Nc1ccc(N=Cc2ccccc2O)cc1)NC1C=c2ccccc2=CC1` (stereo not given) the growth was 102%.
With `CCOC(=O)NC(Cc1ccccc1)c1ccccc1` (stereo not given) the growth was 109%.
Work on `COc1cc(NC(=O)Nc2cnc(Nc3ccc(N4CCOCC4)cc3)nc2Oc2ccc(C(F)(F)F)cc2)cc(OC)c1` yielded a growth of 105%.
In the case of `NS(=O)(=O)c1ccc(N2Cc3cc(Cl)ccc3OC3=C2C(=O)N(CC2CCCCC2)C3=O)cc1`, the growth is reported as -100% (active).
In the case of `COc1ccc(NC(=O)Nc2ccc(Nc3nc(C)cc(Nc4ccc(C)cc4)n3)cc2)cc1`, the growth is reported as -99.6% (active).
Compound `O=C1NN(c2ccccc2)C(c2ccc(Cl)cc2)N2CCC[C@H]12` (stereo not given in full) has a growth of 106%.
Compound `O=C(O)c1ccc(-n2cc(/C=N/Nc3ccc(Cl)cc3Cl)c(-c3ccccc3)n2)cc1` has a growth of 83%.
`CC(C)(C)c1ccc2oc(=O)n(SC(Cl)(Cl)Cl)c2c1` was tested, and the growth was 106%.
Compound `C=C(C)[C@@H]1CC[C@]2(C(=O)N3CCN(C)CC3)CC[C@]3(C)[C@H](CC[C@@H]4[C@@]5(C)C/C(=C/c6ccco6)C(=O)C(C)(C)[C@@H]5CC[C@]43C)[C@@H]12` has a growth of 74.7%.
For `NC(=O)c1ccc2nc3c(n2c1)C(=O)C(=O)c1ccccc1-3`, the growth was -100% (active).
In the case of `C=C(C)[C@@H]1CC[C@]2(C(=O)OCCCC[P+](c3ccccc3)(c3ccccc3)c3ccccc3)CC[C@]3(C)[C@H](CC[C@@H]4[C@@]5(C)CC[C@H](OC(=O)C(Cl)Cl)C(C)(C)[C@@H]5CC[C@]43C)[C@@H]12`, the growth is reported as -39.6% (active).
`O=S(=O)(Nc1nccs1)c1ccc(Nc2nc(-c3ccncc3)cs2)cc1` gave a growth of 99.5%.
With `CNCc1cccc2c1OCCOCCOCCN(CCN1CCOCC1)S(=O)(=O)c1ccc(cc1)-c1cnc(N)c(n1)C(=O)N2` the growth was 36.7%.
Compound `O=C1Nc2ccccc2C12C=C(c1ccccc1)Nc1c2c(-c2ccccc2)nn1-c1ccccc1` (stereo not given) has a growth of 60.4%.
